Test results as given in PubChem BioAssay (NCATS).
Results filed as inconclusive are left out. A number with no mark means an inactive call. Activity calls are given as the source filed them. Calls come from the whole dose curve; as a rule, active = well fitted curve in the direction sought with a large enough effect; inconclusive = small, poorly fitted or top-dose-only effect, or another doubt; inactive = no such curve, though single readings can be large; an effect the other way counts as inactive or inconclusive.

Tests used:
[1] = qHTS of pediatric cancer cell lines to identify multiple opportunities for drug repurposing: Primary screen for TC32 cells (AID 1347089); note: nearly all actives have a fitted effect of over 60% in size
Procedure, shortened: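 Measured quantity: luminescence from CellTiter-Glo, reflecting metabolically active TC32 cells following 48 h of compound. Curves came straight from multi-point titrations, with 8 or 11 points in primary and 11 in confirmatory screening.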

[2] = qHTS of pediatric cancer cell lines to identify multiple opportunities for drug repurposing: Primary screen for SJ-GBM2 cells (AID 1347091)
Procedure, shortened: (§1)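 Viability measured as metabolically active cells via CellTiter-Glo luminescence following 48 hours of compound exposure, 11-point dilutions in confirmatory testing. 500-1,000 cells/well plated 5 hours before dosing; controls were DMSO and 2.3 µM bortezomib.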

[3] = qHTS of pediatric cancer cell lines to identify multiple opportunities for drug repurposing: Primary screen for A673 cells (AID 1347092); note: nearly all actives have a fitted effect of over 45% in size
Procedure, shortened: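 Cells are plated, rested 5 h, dosed by pintool, incubated 48 h, then lysed with CellTiter-Glo and read by luminescence. DMSO is the neutral control; bortezomib at 2.3 uM final is the positive control.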

[4] = qHTS of pediatric cancer cell lines to identify multiple opportunities for drug repurposing: Primary screen for SK-N-MC cells (AID 1347093)
Procedure, shortened: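 Metabolically active cells were quantified by ATP-dependent luminescence (CellTiter-Glo, 15 min at room temperature) following 48 h treatment. Cells had been plated at 500-1,000 per well and settled for 5 h beforehand.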

[5] = qHTS of pediatric cancer cell lines to identify multiple opportunities for drug repurposing: Primary screen for BT-37 cells (AID 1347094)
Procedure, shortened: (§2)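 Readout: CellTiter-Glo luminescence, 48 h treatment. Controls DMSO (neutral) and bortezomib 2.3 µM final (positive). Potency and efficacy taken from primary-screen concentration-response curves.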

[6] = qHTS of pediatric cancer cell lines to identify multiple opportunities for drug repurposing: Primary screen for NB-EBc1 cells (AID 1347095)
Procedure, shortened: as §2

[7] = qHTS of pediatric cancer cell lines to identify multiple opportunities for drug repurposing: Primary screen for U-2 OS cells (AID 1347096); note: nearly all actives have a fitted effect of over 50% in size
Procedure, shortened: (§3)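 Viability after 48 h compound treatment at 37C, 500-1,000 cells/well, read as ATP luminescence with CellTiter-Glo. Primary screens used 11-point (MIPE, 0.78 nM-46 µM) or 8-point (NPC, 0.59 nM-46 µM) final concentrations; follow-up screens used 11-point dilutions.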

[8] = qHTS of pediatric cancer cell lines to identify multiple opportunities for drug repurposing: Primary screen for Saos-2 cells (AID 1347097); note: nearly all actives have a fitted effect of over 40% in size
Procedure, shortened: as §2

[9] = qHTS of pediatric cancer cell lines to identify multiple opportunities for drug repurposing: Primary screen for SK-N-SH cells (AID 1347098); note: nearly all actives have a fitted effect of over 65% in size
Procedure, shortened: (§4)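 Cells (500-1,000/well) rested 5 h, then received compounds for 48 h; metabolically active cells were measured by CellTiter-Glo luminescence. Final concentrations spanned up to 46 µM (MIPE, 11-point) or 0.59 nM-46 µM (NPC, 8-point) in primary screens, 11-point in follow-ups.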

[10] = qHTS of pediatric cancer cell lines to identify multiple opportunities for drug repurposing: Primary screen for NB1643 cells (AID 1347099); note: nearly all actives have a fitted effect of over 50% in size
Procedure, shortened: as §2

[11] = qHTS of pediatric cancer cell lines to identify multiple opportunities for drug repurposing: Primary screen for LAN-5 cells (AID 1347100)
Procedure, shortened: as §3

[12] = qHTS of pediatric cancer cell lines to identify multiple opportunities for drug repurposing: Primary screen for BT-12 cells (AID 1347101); note: nearly all actives have a fitted effect of over 25% in size
Procedure, shortened: as §4

[13] = qHTS of pediatric cancer cell lines to identify multiple opportunities for drug repurposing: Primary screen for Rh18 cells (AID 1347102); note: nearly all actives have a fitted effect of over 65% in size
Procedure, shortened: as §3

[14] = qHTS of pediatric cancer cell lines to identify multiple opportunities for drug repurposing: Primary screen for OHS-50 cells (AID 1347103); note: nearly all actives have a fitted effect of over 40% in size
Procedure, shortened: as §4

[15] = qHTS of pediatric cancer cell lines to identify multiple opportunities for drug repurposing: Primary screen for RD cells (AID 1347104); note: nearly all actives have a fitted effect of over 55% in size
Procedure, shortened: as §2

[16] = qHTS of pediatric cancer cell lines to identify multiple opportunities for drug repurposing: Primary screen for MG 63 (6-TG R) cells (AID 1347105); note: nearly all actives have a fitted effect of over 50% in size
Procedure, shortened: as §2

[17] = qHTS of pediatric cancer cell lines to identify multiple opportunities for drug repurposing: Primary screen for DAOY cells (AID 1347090); note: nearly all actives have a fitted effect of over 55% in size
Procedure, shortened: as §1

[18] = qHTS of pediatric cancer cell lines to identify multiple opportunities for drug repurposing: Primary screen for control Hh wild type fibroblast cells (AID 1347106); note: nearly all actives have a fitted effect of over 55% in size
Procedure, shortened: as §3
Potency is the fitted concentration of half-maximal effect.

| SMILES | Potency [1] | Potency [2] | Potency [3] | Potency [4] | Potency [5] | Potency [6] | Potency [7] | Potency [8] | Potency [9] | Potency [10] | Potency [11] | Potency [12] | Potency [13] | Potency [14] | Potency [15] | Potency [16] | Potency [17] | Potency [18] |
| --- | --- | --- | --- | --- | --- | --- | --- | --- | --- | --- | --- | --- | --- | --- | --- | --- | --- | --- |
| CC1(C)CCC(c2ccc(Cl)cc2)=C(CN2CCN(c3ccc(C(=O)NS(=O)(=O)c4ccc(N[C@H](CCN5CCOCC5)CSc5ccccc5)c(S(=O)(=O)C(F)(F)F)c4)cc3)CC2)C1 | inactive | 0.0235 µM (active) | 4.69 µM (active) | 0.0118 µM (active) | 13.7 µM (active) | 0.0187 µM (active) | 7.43 µM (active) | 4.18 µM (active) | 24.1 µM (active) | 0.0093 µM (active) | 0.0093 µM (active) | 15.3 µM (active) | 0.0296 µM (active) | 5.44 µM (active) | 10.5 µM (active) | 9.35 µM (active) | – | – |
| CC(C)C[C@H](NC(=O)CNC(=O)c1cc(Cl)ccc1Cl)B(O)O | 2.94 µM (active) | – | – | 0.148 µM (active) | 0.485 µM (active) | 0.526 µM (active) | 0.743 µM (active) | 18.7 µM (active) | 0.383 µM (active) | 0.59 µM (active) | 0.132 µM (active) | 0.344 µM (active) | 0.235 µM (active) | 6.11 µM (active) | 1.32 µM (active) | 0.235 µM (active) | 0.235 µM (active) | 1.05 µM (active) |
| CC=CC1=C(C(=O)O)N2C(=O)[C@H](NC(=O)[C@H](N)c3ccc(O)cc3)[C@@H]2SC1 | inactive | – | 0.935 µM (active) | 23.5 µM (active) | – | inactive | – | – | 19.2 µM (active) | 20.9 µM (active) | – | – | inactive | – | inactive | inactive | inactive | inactive |
| CCCCCN(CCC12CC3CC(CC(C3)C1)C2)C(=O)NCCCc1ccncc1 | inactive | 18.7 µM (active) | 18.7 µM (active) | 16.6 µM (active) | 24.3 µM (active) | 20.9 µM (active) | inactive | 18.7 µM (active) | inactive | – | 16.6 µM (active) | – | – | 19.3 µM (active) | – | – | – | inactive |
| CC(=O)Nc1nc(C)c(-c2ccc(Cl)c(S(=O)(=O)NCCO)c2)s1 | 4.15 µM (active) | – | 1.87 µM (active) | 0.132 µM (active) | 15.3 µM (active) | 3.72 µM (active) | – | 2.96 µM (active) | 2.41 µM (active) | 3.32 µM (active) | 5.9 µM (active) | – | 7.43 µM (active) | 0.544 µM (active) | 4.18 µM (active) | 1.48 µM (active) | 5.9 µM (active) | – |
